Here are results for 24 sequences from the OligoGym collection.
Note: reference of the scale not given here.

The target of the first assay is HSF2. Nature of the assay: pooled miR-30 sensor sort-seq; sequence = guide strand. As to conditions: shRNA.
Turning to TTAGTTTCTGGAATAACTGGGA, the sensor-assay potency score (higher = more potent) was -0.0464.

In turn, TTCCTGTTTTATCTGAACCTTC registered a sensor-assay potency score (higher = more potent) of -0.752.

TAAACTGGACAATCTTTCGAAT displayed a sensor-assay potency score (higher = more potent) of -0.594.

The sequence TTCATTGTCATCTTCAACGATG yielded a sensor-assay potency score (higher = more potent) of -0.744.

In turn, TAAACCTTCAGTCCTACTGTGT registered a sensor-assay potency score (higher = more potent) of -0.618.

TAACTTGTTGCTGTTGTGCATG displayed a sensor-assay potency score (higher = more potent) of -0.847.

TTTCTTGCTTTACAATTCCAGA came in with a sensor-assay potency score (higher = more potent) of -1.24.

TTGAACATGAATAAACGTCTTT had a sensor-assay potency score (higher = more potent) of 0.178.

The sequence TTTGAAGATGAAACCTTCCTTT returned a sensor-assay potency score (higher = more potent) of 0.173.

For the sequence TACATCTGCGTAACTATGCAGC, the sensor-assay potency score (higher = more potent) was -0.31.

TATGCAGCTGAGTAACACCTGA: the sensor-assay potency score (higher = more potent) is -0.731.

On to TAAAACTAGTCCAACTAACTGG, for which the sensor-assay potency score (higher = more potent) was -0.42.

The next assay deals with HSP90AA1. The description is as above. As to conditions: shRNA.
TTTGTTGCAACATCTCACGGGA had a sensor-assay potency score (higher = more potent) of 0.467.

Turning to TTCTCCTTCATTCTGGTGCAGT, the sensor-assay potency score (higher = more potent) was -0.91.

Sequence TTGCTTTGTTGCAACATCTCAC gave a sensor-assay potency score (higher = more potent) of 0.536.

The sequence TTATCCATGATGAAAACTCTGC yielded a sensor-assay potency score (higher = more potent) of -0.426.

TTTCTCTTCTTCATCCTCTGGA returned a sensor-assay potency score (higher = more potent) of 0.444.

TTGAGTTGTCTCTTAGGGCTTG: the sensor-assay potency score (higher = more potent) came to 0.45.

TACAACTTTAAGCAGAATGTGA came in with a sensor-assay potency score (higher = more potent) of -0.45.

TCGGTTTGACACAACCACCTTT gave a sensor-assay potency score (higher = more potent) of -0.307.

In turn, TTGATCGATGTACTTTTCCTTA registered a sensor-assay potency score (higher = more potent) of -0.594.

TACAATTTGATGTTGTTCTTTT registered a sensor-assay potency score (higher = more potent) of -0.348.

In turn, TTTTTGACCAAATTCTTCCTGA showed a sensor-assay potency score (higher = more potent) of 0.315.

In the case of TTGATCATCCTGTAGATCCTGT, the sensor-assay potency score (higher = more potent) is 0.84.
